Source: ChEMBL document CHEMBL1157539, “Thousands of chemical starting points for antimalarial lead identification” (Nature, 2010)

tested on: HepG2; test: GSK_TCMDC: Percent inhibition of human HepG2 cell line. Test compounds present at 10uM.; format: functional

First: CCN1CCN(CCCCNc2c3ccccc3nc3ccccc23)CC1.Cl
Second: CCCSc1nc2c(c(=O)n1CCc1ccccc1)C1(CCCC1)Cc1ccccc1-2
The Inhibition of the first is lower: 22% for the first, 46% for the second.

First: COc1ccc2c(NN=Cc3ccc(F)cc3)ccnc2c1
Second: Cl.Oc1cccc(Nc2ccnc3cc(-c4ccncc4)ccc23)c1
The Inhibition of the first is higher: 14% for the first, 8% for the second.

First: Br.COc1ccc(OCCCCON2C(=N)N=C(N)NC2(C)C)cc1
Second: Br.COc1ccc(CCCON2C(=N)N=C(N)NC2(C)C)cc1
The Inhibition of the first is lower: 54% for the first, 61% for the second.

Compared with `O=C(NCCc1cccc(Cl)c1Cl)c1ccc(N2CCN(c3ccncc3)CC2)nc1.O=C(O)C(F)(F)F`, `O=C(NCc1cccc(CN2CCOCC2)c1)c1cc(Br)cc(N2CCN(c3ccncc3)CC2)c1.O=C(O)C(F)(F)F` is lower in Inhibition: 38% for the first, 25% for the second.

Going from `CCCCCC(=O)NCC(NCCCNc1cc(=O)c2ccccc2[nH]1)c1cc(Br)cc(Br)c1` (stereo not given) to `CCOc1c(Br)cc(C)cc1CNCCCNc1nc2ccccc2[nH]1.Cl`, the Inhibition rises from 0% to 24%.

Compared with `Cc1cc(=O)[nH]c(-n2nc(C)cc2NC(=O)C(c2ccccc2)c2ccccc2)n1`, `Cc1cccc2nc(-c3cccc(-c4cccc(NC(=O)CC5NC(=O)c6ccccc65)c4)c3)[nH]c12` (stereo not given) is lower in Inhibition: 31% for the first, 8% for the second.

Compared with `CS(=O)(=O)c1cccc(-c2cnc(N)c3cc(-c4cccc(F)c4)ccc23)c1`, `CS(=O)(=O)c1cccc(-c2cnc(N)c3cc(-c4ccc5c(c4)OCO5)ccc23)c1.O=CO` is lower in Inhibition: 45% for the first, 37% for the second.

Going from `COc1ccccc1/C=C/C(=O)NCCC1CCN(CCCCCNC(=O)/C=C/c2ccc(Cl)c(Cl)c2)CC1` to `O=C(C=Cc1ccc(Cl)c(Cl)c1)NCCCCCN1CCC(CCCNS(=O)(=O)c2ccc(Br)cc2)CC1`, the Inhibition rises from 34% to 74%.

Going from `CC(CN1CCN(C)CC1)C(=O)Nc1cccc(-c2cccc(-c3nc4cc(F)ccc4[nH]3)c2)c1` (stereo not given) to `CC(CN(C)C)C(=O)Nc1cccc(-c2cccc(-c3nc4cc(F)ccc4[nH]3)c2)c1` (stereo not given), the Inhibition rises from 23% to 29%.

Going from `Cc1cc(C2CCN(CCCCNC(=O)c3ccc(NC(=O)c4ccc(Cl)cc4)cc3)CC2)c(C)cc1OC(C)C.Cl` to `CCOc1ccc(C2CCN(CCN3CCC(NC(=O)c4ccc(-c5ccc(C(F)(F)F)cc5)cc4)CC3)CC2)c(OCC2CC2)c1`, the Inhibition falls from 22% to 13%.

First: O=C(CCCCCNC(=O)c1ccc(O)c(-c2ccc(Cl)c(Cl)c2)c1)NC1CCCCCC1
Second: Cc1nnc2c(NC(=O)NC3CCCC3)cc3ccc(-c4cccc(CN(C)C)c4)cc3n12
The Inhibition of the first is lower: 0% for the first, 42% for the second.

First: COc1cc(-c2ccc(-c3cnc(N)nc3OC)[nH]2)cc(OC)c1OC
Second: COc1cc2nc(SCC(C)C)n(CCCn3ccnc3)c(=N)c2cc1OC
The Inhibition of the first is lower: 0% for the first, 15% for the second.

Compared with `CCOc1ccc(Br)cc1/C=C/C(=O)Nc1ccc(C2CCN(C)CC2)cc1`, `COc1ccccc1C1CCN(C2CCC(NC(=O)/C=C/c3ccc(F)c(F)c3)CC2)CC1` (stereo not given) is higher in Inhibition: 30% for the first, 49% for the second.

Compared with `O=C(Nc1ccc(Cn2ncc(N3CCCNCC3)c(Cl)c2=O)cc1)Nc1cc(C(F)(F)F)cc(C(F)(F)F)c1.O=C(O)C(F)(F)F`, `O=C(Nc1ccc(Cl)c(C(F)(F)F)c1)Nc1ccc(Cl)c(C(F)(F)F)c1` is lower in Inhibition: 25% for the first, 1% for the second.

First: Cl.O=[N+]([O-])c1ccc(-c2nc3cc(C4=NC5CCCCC5N4)ccc3[nH]2)cc1 (stereo not given)
Second: N#Cc1cccc(NC(=O)Nc2ccc(-c3csc(-c4nc5ccccc5[nH]4)c3)cc2)c1
The Inhibition of the first is lower: 0% for the first, 63% for the second.

First: O=C(C1CCCC1)N1CCOC(CCN2CCC(c3ccccc3)CC2)(c2ccc(Cl)c(Cl)c2)C1 (stereo not given)
Second: CCOc1ncccc1CN1CCC(N2CCc3cc(NC(=O)c4ccco4)ccc32)C1 (stereo not given)
The Inhibition of the first is higher: 16% for the first, 3% for the second.

Compared with `COc1cc(-c2nc(-c3ccncc3)c(-c3ccc4c(c3)CCC4=NO)[nH]2)ccc1OCCN1CCCCC1.Cl`, `Cc1cccc2nc(-c3cccc(-c4ccc(NC(=O)c5cnccc5C(F)(F)F)cc4)c3)[nH]c12` is lower in Inhibition: 75% for the first, 60% for the second.

First: CC(C)C[C@H](NC(=O)c1ccc(F)cc1)C(=O)N[C@H](/C=N/NC(=O)c1ccccc1)CCc1ccccc1
Second: CCc1ccc(CN(Cc2ccc(C)cc2)Cc2ccc(NC(C)=O)cc2)cc1
The Inhibition of the first is lower: 1% for the first, 6% for the second.

Going from `Nc1nc(Nc2cccc(Cl)c2)ncc1C(=O)NCc1ccncc1` to `Cc1nc2ccc3ccc(CNc4ccc(C#N)cc4)cc3c2c(=O)[nH]1`, the Inhibition rises from 3% to 55%.

Compared with `O=C(c1ccc([N+](=O)[O-])o1)N1CCC(Cc2ccc(C(F)(F)F)cc2)CC1`, `CCCCCCN1CCC(NCc2cccc(C(F)(F)F)c2)CC1.O=C(O)C(F)(F)F` is lower in Inhibition: 38% for the first, 18% for the second.
